These results are taken from ChEMBL document CHEMBL4513216, “Probing the Open Global Health Chemical Diversity Library for Multistage-Active Starting Points for Next-Generation Antimalarials” (ACS Infect Dis, 2020).

Out of some 69,000 compounds screened, about 8,600 (12%) showed an effect of 50% or more. This is one part of a sample in which strong results are shown more often than they occur.

This test relates to Plasmodium berghei. In words: Screen against P. berghei liver stage (PbLuc), transformed with Luciferase, at 10uM. The format is functional, HepG2. The settings on record: tested at 10 uM.
Take `CC(C)(C)NC(=O)N1CCN(Cc2cccnc2)CC1`: the INHIBITION is -2.93%.

On to `O=C(Nc1cccc(OCc2ccc(F)cc2)c1)C1COCCO1` (stereo unspecified), for which the INHIBITION worked out at 10.3%.

For `CNC(=O)c1cc2c(nc1N(C)C)CCN(S(=O)(=O)CC(C)C)CC2`, the INHIBITION was -22.8%.

Regarding `COC(=O)CN1CC(c2nc(Cc3ccccc3)no2)C1`, the INHIBITION worked out at -14.6%.

Consider `CN(Cc1cccnc1)c1nc(-c2ccccn2)nc2c1CCNCC2`, for which the INHIBITION worked out at -10.8%.

`O=C(Nc1nc2c(s1)CN(S(=O)(=O)C1CC1)CC2)C1CC1`: the INHIBITION is 37.9%.

In the case of `COc1ncccc1C(=O)N1CC(c2nc(-c3ccccn3)no2)C1`, the INHIBITION is on record as 33.5%.

Consider `COc1c(C2CCCN2C(=O)c2c(C)noc2C)c(C)nn1C` (stereo unspecified), for which the INHIBITION came to 19.4%.

For the molecule `CC(CCc1cccc(F)c1)NC(=O)NCc1ncnn1C` (stereo unspecified), the INHIBITION worked out at 56.4%.

In the case of `O=C(NCc1ccc(Cl)s1)c1ccc(N2CCOC2=O)cc1`, the INHIBITION was determined as 72.2%.

Take `OCC1CCCN1c1cc(NCCc2nccs2)ncn1` (stereo unspecified): the INHIBITION is listed as -0.71%.

As to `Cc1cc(C)n(CC2CCCN2C(=O)Cc2c(C)nc(C)[nH]c2=O)n1` (stereo unspecified), the INHIBITION is given as 2.3%.

For `COC1(CNC(=O)c2ccc(F)c(F)c2)CCSC1` (stereo unspecified), the INHIBITION is 29.6%.

Regarding `Cc1nccc([C@H]2C[C@@H]3CCN(S(C)(=O)=O)C[C@H]3O2)n1`, the INHIBITION is 33.2%.

As for `CC(C)CNC(=O)c1ccc2nnc(C3CCN(S(C)(=O)=O)C3)n2c1` (stereo unspecified), the INHIBITION amounted to 40.9%.

Turning to `CCCC1c2cccn2CCN1S(=O)(=O)N1CCOCC1` (stereo unspecified), the INHIBITION is on record as 1.65%.

For `CCn1cc(CNCc2ccc(C(=O)OC)cc2)c(C)n1`, the INHIBITION was determined as 39.7%.

Consider `CC(C)n1cc(C(=O)N2CCC(n3cc(C(C)(C)C)nn3)CC2)cn1`, for which the INHIBITION worked out at 29.8%.

Take `COc1ccc2cc(NC(=O)CCNc3ncccn3)cnc2c1`: the INHIBITION was found to be 41.5%.

With `Cc1cnn(CCCNC(=O)CCC2CCCCN2C)c1` (stereo unspecified), the INHIBITION worked out at 35.1%.

Regarding `COc1ccc(OC)c2c(C)cc(N(C)CCO)nc12`, the INHIBITION is 0.897%.

Take `Cc1c(C(C)NCc2cnn(C)c2)cnn1-c1ccccc1` (stereo unspecified): the INHIBITION amounted to 43%.

As to `COc1ccccc1CN(CC1CCCO1)C(=O)c1scnc1C` (stereo unspecified), the INHIBITION is -9.08%.

With `Cc1ccc(CC(=O)N2CCCC(n3nc(C)cc3C)C2)cn1` (stereo unspecified), the INHIBITION is 5.03%.

In the case of `Cc1ccc(CN2Cc3nnn(C)c3C(COCC3CC3)C2)s1` (stereo unspecified), the INHIBITION amounted to 71.8%.

As for `Cc1ccc(S(=O)(=O)N2CCC(Oc3cccnn3)CC2)c(C)c1`, the INHIBITION is recorded as 49.7%.

Turning to `O=C(O)c1cc(S(=O)(=O)N2CCOc3ccccc32)cc(Cl)c1Cl`, the INHIBITION was 23.25%.

Regarding `COCCN1C[C@@H]2CC[C@H]1CN(C(=O)CCn1cc(Cl)cn1)C2`, the INHIBITION is 26.6%.

In the case of `OC1(Cn2ccc3ncccc32)CCN(Cc2ccccn2)CC1`, the INHIBITION is listed as 50.6%.

Consider `N#Cc1cccnc1N1CCCC(CO)(Cc2ccccc2F)C1` (stereo unspecified), for which the INHIBITION is listed as -17.2%.

As to `Cc1cccc(-c2ccc(C(=O)NCCN3CCOCC3)c(=O)[nH]2)c1`, the INHIBITION was 68.6%.

Consider `Cn1cc(CN2CCCC(O)C2)c(-c2ccccc2F)n1` (stereo unspecified), for which the INHIBITION was determined as 3.13%.

For `c1cnc(N2CCC3(COCc4cnc(N5CCOCC5)nc43)C2)nc1` (stereo unspecified), the INHIBITION turned out to be 68.3%.

As for `CCOC(=O)N1CCN(c2nc(C)ncc2CC)CC1`, the INHIBITION is 47.1%.

Consider `CCOc1cccc(C(=O)Nc2ccn(CC)n2)c1`, for which the INHIBITION turned out to be -35.4%.

Regarding `N#CC1(NC(=O)c2ccc(-c3nc(C4CC4)n[nH]3)cc2)CC1`, the INHIBITION amounted to 8.38%.

`Cc1cc(NC(=O)CC2(Cn3cnnn3)CCCCC2)nn1C`: the INHIBITION is on record as 39.1%.

As to `C[C@@H]1CN(C(=O)CCCN2CCCC2)CC[C@@]1(O)C1CCOCC1`, the INHIBITION is 10.6%.

Consider `CN(c1cccnn1)[C@@H]1CC[C@@H]2CN(Cc3cccc(C(=O)O)c3)C[C@@H]21`, for which the INHIBITION turned out to be 30.6%.

Turning to `NC(=O)C1CCN(c2cncc(-n3cccn3)n2)CC1`, the INHIBITION was 48.3%.

As for `CCOc1ccc(OCc2nc3c(c(=O)[nH]2)CCNC3)cc1`, the INHIBITION was 26.7%.

As for `CN(CC(N)=O)C(=O)C1Cc2cc(Cl)ccc2O1` (stereo unspecified), the INHIBITION is reported as -5.64%.

As for `Cc1n[nH]c(C)c1CCC(=O)N1CCC(O)(CN2CCOCC2)C1` (stereo unspecified), the INHIBITION is recorded as 53.65%.

Turning to `CCO[C@@H]1CCN(C(=O)c2ccc[nH]2)[C@@H]1Cc1cnn(C)c1`, the INHIBITION is listed as 29%.

Consider `CCn1cc(C2CCN(Cc3ccnc(N(C)C)c3)CC2)cn1`, for which the INHIBITION is 66.7%.

On to `COCC[C@]1(O)CCN(C(=O)C2CCN(C3CCCC3)CC2)C[C@H]1C`, for which the INHIBITION is listed as 9.63%.

`CS(=O)(=O)Cc1noc(CN(Cc2ccco2)c2ccccc2)n1`: the INHIBITION came out at 54.4%.

On to `COc1ccc(C(=O)NC2CCN(c3ncccn3)CC2)cc1F`, for which the INHIBITION was 46.1%.

Turning to `CN(C)C(=O)CN1C[C@H]2CC[C@@H](C1)N(C(=O)CCn1cncn1)C2`, the INHIBITION amounted to 56.8%.

In the case of `Cc1cc(-c2cnc(NC3CCCC3)nc2-c2ccc(C)o2)on1`, the INHIBITION is recorded as 11.1%.

For the molecule `CC(=O)N1CC[C@H]2[C@H](C[C@@H](Cn3cncn3)N2c2nccs2)C1`, the INHIBITION came to 85.4%.

Consider `CCCNC(=O)c1cc2c(s1)CCN2C(=O)c1ccccc1`, for which the INHIBITION is recorded as -27%.

On to `Cc1ccc(C(=O)N2CCN(CCCSCC#N)CC2)o1`, for which the INHIBITION was found to be 0.139%.

For the molecule `CSCc1ccc(N2CCC(C(O)Cc3ccccc3)CC2)nc1` (stereo unspecified), the INHIBITION stood at 74.3%.

`O=C1CCCCN1CCCNCc1cnc(C2CCC2)s1`: the INHIBITION is reported as 3.87%.

With `COc1ccc(CNC(=O)Nc2ccc(N3CCCC3)nc2)cc1O`, the INHIBITION is reported as 26.4%.
